# PubChem BioAssay (EPA / NIEHS)
# Inconclusive results are not listed. Some compounds were tested as several samples or in several runs, with calls that do not always agree. Active and inactive are the calls of the source. Rule for the calls, unless noted: active = hit-call score of the fitted dose curve at least 0.9, where 1 is the maximum; inconclusive = response in the unintended direction; inactive = score below 0.9.
# Legend:
# [1] = STM_H9_CystineISnorm_perc: Stemina devTOX quickPredict H9 human embryonic stem cell (hESC)-based Assay for Cystine (CYSS) Metabolite Biomarker, Normalized (AID 2283713; active = hit-call score of the fitted dose curve at least 0.9, where 1 is the maximum; inactive = score below 0.9)
# Outline: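 Undifferentiated H9 hESCs were exposed to compound for 72h, with medium and compound replaced every 24h. Final-24h conditioned medium was deproteinized and analyzed by UPLC-HRMS. Cystine EIC area was normalized to spiked C13 standard and 0.1% DMSO median.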
# [2] = STM_H9_OrnCyssISnorm_ratio: Stemina devTOX quickPredict H9 human embryonic stem cell (hESC)-based Assay for Ornithine (ORN):Cystine (CYSS) Ratio (AID 2283714)
# Outline: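 Steps: H9 hESCs in pluripotent state dosed 72h, medium plus compound renewed every 24h; conditioned medium from the final 24h deproteinized in 40% acetonitrile; ORN and CYSS quantified by UPLC-HRMS with C13 spike-ins; ratio relative to vehicle.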
# [3] = CEETOX_H295R_MTT_cell_viability: Viability Assessment in the CeeTox HT-H295R MTT Assay (AID 2283718; active = hit-call score of the fitted dose curve at least 0.9, where 1 is the maximum; inactive = score below 0.9)
# Outline: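 MTT reduction (0.5 mg/ml, 4 h at 37 C; absorbance at 570 and 650 nm) gave viability as background-corrected percent change versus controls. H295R cells had 48 h forskolin (10 uM) prestimulation, then 48 h chemical exposure at 0.1% DMSO.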
# [4] = Tanguay_ZF_120hpf_ActivityScore_legacy: (Legacy) Oregon State University Tanguay Lab 120 Hour Post-fertilization zebrafish Assay Score for Activity (AID 2283742);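 for AC50: dechorionated Tropical 5D wild-type zebrafish embryos held singly per well; static exposure from 6 hpf until 120 hpf at 28 °C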
# Outline: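 Embryos are staged, enzymatically dechorionated at 4 hpf, placed individually at 6 hpf, then held in test chemical (0.64% DMSO) at 28C until 120 hpf. Mortality and malformations are scored by brightfield, with non-mortality endpoints skipped for dead embryos.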
# [5] = ArunA_CellTiter_hNP: Viability Assessment in the ArunA Biomedical's Oris Neural Crest (hNC) Cell Migration Assay (AID 2283753)
# Outline: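 H9-derived hNP1 neuroprogenitors, 60,000/well on Matrigel, cultured 16 h, then 72 h chemical exposure in test medium. Cell titer via CellTiter Aqueous One; positive-direction fit vs DMSO.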
# [6] = ArunA_Migration_hNP: ArunA Biomedical's Oris Neuroprogenitor (hNP) Cell Migration Assay (AID 2283754)
# Outline: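 Human H9-derived hNP1 neuroprogenitors on Matrigel with LIF/bFGF, plated around seeding stoppers for 16 h at 37C; stoppers removed at start of 72 h chemical exposure. Calcein-AM staining, fluorescence 494/517 nm in detection zone; loss-of-signal vs DMSO; cytochalasin D control.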
# [7] = ArunA_Migration_hNC: ArunA Biomedical's Oris Neural Crest (hNC) Cell Migration Assay (AID 2283755)
# Outline: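 Human H9-derived neural crest stem cells, 60,000/well on Matrigel, 16 h at 37C, then 72 h chemical exposure after seeding-stopper removal. Migration into detection zone read as calcein-AM fluorescence (ex494/em517), relative to DMSO.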
# [8] = ArunA_NOG_NucleusCount: ArunA Biomedical's Neurite Outgrowth (NOG) Assay for Nucleus Count (AID 2283756)
# Outline: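 Human H9-derived differentiated neurons were exposed for 48 h right after seeding. Hoechst-stained nuclei gated by size and intensity were counted by automated high-content imaging as viable neurons. Loss of signal vs DMSO.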
# [9] = ArunA_CellTiter_hNC: Viability Assessment in the ArunA Biomedical's Oris Neural Crest (hNC) Cell Migration Assay (AID 2283752)
# Outline: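 Human H9-derived neural crest stem cells were plated at 60,000 per well on Matrigel in growth medium with LIF and bFGF, incubated 16 h at 37C, then exposed to chemical for 72 h. Viability was read with CellTiter Aqueous One as loss of signal versus DMSO.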
# [10] = test system: Thyroperoxidase (TPO), gene 445522; experiment: CCTE_Simmons_GUA_TPO: CCTE's Guaiacol Assay for Thyroperoxidase (TPO) Inhibition, Simmons Lab (AID 2283750)
# Outline: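 Porcine thyroid microsomes (25 ug) in 200mM potassium phosphate, preincubated 30 s at 37C with compound (8 concentrations, 5 nM–87.5 uM) and 35mM guaiacol; 1mM H2O2 starts reaction. Absorbance change at 450nm over first 80 s; loss of signal versus DMSO, three replicates.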
smiles,measurement,setting,value
CNc1cnn(-c2cccc(C(F)(F)F)c2)c(=O)c1Cl,outcome,[1],inactive
same,outcome,[2],inactive
same,outcome,[3],inactive
same,outcome,[4],inactive
CCOP(=S)(OCC)Oc1ccc2c(C)c(Cl)c(=O)oc2c1,outcome,[1],inactive
same,outcome,[2],inactive
same,outcome,[3],inactive
same,outcome,[4],inactive
CN(C)[C@@H]1C(=O)C(C(N)=O)=C(O)[C@@]2(O)C(=O)C3=C(O)c4c(O)cccc4[C@@](C)(O)[C@H]3[C@H](O)[C@@H]12,AC50,[1],11.6 µM (active)
same,outcome,[1],inactive
same,outcome,[2],inactive
same,outcome,[3],inactive
same,outcome,[4],inactive
same,AC50,[5],4.16 µM (active)
same,AC50,[6],50 µM (active)
same,AC50,[7],50 µM (active)
same,AC50,[8],44.7 µM (active)
Cc1ccn2nc(S(=O)(=O)Nc3c(F)cccc3F)nc2n1,outcome,[1],inactive
same,outcome,[3],inactive
same,outcome,[4],inactive
FC(F)C(F)(F)OCC(Cn1cncn1)c1ccc(Cl)cc1Cl (configuration not stated),outcome,[1],inactive
same,outcome,[3],inactive
same,AC50,[4],0.00154 µM (active)
CON=C(C(=O)OC)c1ccccc1CON=C(C)c1cccc(C(F)(F)F)c1,outcome,[1],inactive
same,outcome,[4],inactive
CC(C1CC1)C(O)(Cn1cncn1)c1ccc(Cl)cc1 (configuration not stated),AC50,[1],83 µM (active)
same,AC50,[2],77.4 µM (active)
same,outcome,[3],inactive
same,AC50,[4],26.2 µM (active)
CCC(=O)Nc1ccc(Cl)c(Cl)c1,outcome,[3],inactive
same,outcome,[4],inactive
CCOC(=O)COc1cc(-c2nn(C)c(OC(F)F)c2Cl)c(F)cc1Cl,outcome,[3],inactive
same,outcome,[4],inactive
O=C(O)c1cc(Oc2ccc(C(F)(F)F)cc2Cl)ccc1[N+](=O)[O-],outcome,[3],inactive
same,outcome,[4],inactive
CSC1=N[C@@](C)(c2ccccc2)C(=O)N1Nc1ccccc1,AC50,[1],30.1 µM (active)
same,AC50,[2],29.9 µM (active)
same,AC50,[4],37.6 µM (active)
CC1=NNC(=O)N(/N=C/c2cccnc2)C1,outcome,[1],inactive
same,outcome,[4],inactive
same,outcome,[9],inactive
same,outcome,[6],inactive
same,outcome,[7],inactive
same,AC50,[8],59.4 µM (active)
CNC(=O)ON=C(SC)C(=O)N(C)C,outcome,[3],inactive
same,outcome,[4],inactive
S=C1NCCN1,outcome,[1],inactive
same,outcome,[4],inactive
same,outcome,[9],inactive
same,outcome,[5],inactive
same,outcome,[6],inactive
same,outcome,[7],inactive
same,outcome,[8],inactive
C[N+]1(C)CCCCC1,outcome,[1],inactive
same,outcome,[4],inactive
CCOP(=O)(NC(C)C)Oc1ccc(SC)c(C)c1 (configuration not stated),outcome,[3],inactive
same,AC50,[4],33.3 µM (active)
COc1ccc(C(=CC(=O)N2CCOCC2)c2ccc(Cl)cc2)cc1OC,outcome,[1],inactive
same,outcome,[2],inactive
same,outcome,[3],inactive
same,AC50,[4],42.9 µM (active)
CSc1nc(NC(C)C)nc(NC(C)C)n1,AC50,[1],0.234 µM (active)
same,AC50,[2],0.237 µM (active)
same,outcome,[3],inactive
same,outcome,[4],inactive
CC(C)N(C(=O)SCC(Cl)=C(Cl)Cl)C(C)C,AC50,[1],12.4 µM (active)
same,AC50,[2],12.2 µM (active)
same,outcome,[4],inactive
Cc1nn(-c2cc(NS(C)(=O)=O)c(Cl)cc2Cl)c(=O)n1C(F)F,outcome,[1],inactive
same,outcome,[4],inactive
CCCCOC(=O)[C@@H](C)Oc1ccc(Oc2ccc(C#N)cc2F)cc1,AC50,[1],77.7 µM (active)
same,AC50,[2],84.8 µM (active)
same,outcome,[4],inactive
C[Si](Cn1cncn1)(c1ccc(F)cc1)c1ccc(F)cc1,AC50,[1],30.2 µM (active)
same,AC50,[2],50.7 µM (active)
same,outcome,[3],inactive
same,AC50,[4],35.9 µM (active)
same,outcome,[6],inactive
same,outcome,[7],inactive
same,outcome,[8],inactive
C#CC(C)(C)NC(=O)c1cc(Cl)cc(Cl)c1,outcome,[3],inactive
same,outcome,[4],inactive
CCCSP(=O)(OCC)Oc1ccc(Br)cc1Cl (configuration not stated),outcome,[3],inactive
same,outcome,[4],inactive
CNC(=O)ON=C(C)SC,outcome,[3],inactive
same,outcome,[4],inactive
CNC(=O)Oc1cccc2c1OC(C)(C)O2,outcome,[3],inactive
same,outcome,[4],inactive
CCOP(=O)(SC(C)CC)N1CCSC1=O (configuration not stated),outcome,[4],inactive
CCOP(=S)(OCC)OC(Cl)C(Cl)(Cl)Cl (configuration not stated),outcome,[4],inactive
CCOP(=O)(OCC)Oc1cc(C)nc(C(C)C)n1,outcome,[4],inactive
Nc1c(Cl)cc([N+](=O)[O-])cc1Cl,AC50,[4],93.6 µM (active)
CC[C@H](C)[C@H]1O[C@]2(C=C[C@@H]1C)C[C@@H]1C[C@@H](C/C=C(\C)[C@@H](O[C@H]3C[C@H](OC)[C@@H](O[C@H]4C[C@H](OC)[C@@H](NC)[C@H](C)O4)[C@H](C)O3)[C@@H](C)/C=C/C=C3\CO[C@@H]4[C@H](O)C(C)=C[C@@H](C(=O)O1)[C@]34O)O2,AC50,[4],1.49 µM (active)
CCCOCC(=Nc1ccc(Cl)cc1C(F)(F)F)n1ccnc1,outcome,[3],inactive
same,outcome,[4],inactive
CN1COCN(Cc2cnc(Cl)s2)C1=N[N+](=O)[O-],outcome,[4],inactive
COP(=O)(OC)OC(Br)C(Cl)(Cl)Br (configuration not stated),outcome,[4],inactive
C#CCC1=C(C)C(OC(=O)C2C(C=C(C)C)C2(C)C)CC1=O (configuration not stated),outcome,[3],inactive
same,outcome,[4],inactive
CCc1cccc(CC)c1N(COC)C(=O)CCl,AC50,[4],27.6 µM (active)
CCOP(=S)(Oc1cnc(C(C)(C)C)nc1)OC(C)C (configuration not stated),outcome,[4],inactive
CC1(C(=O)Nc2ccc(O)c(Cl)c2Cl)CCCCC1,outcome,[3],inactive
same,outcome,[4],inactive
O=c1ccc(=O)[nH][nH]1,outcome,[4],inactive
Cc1cc(C2CC2)nc(Nc2ccccc2)n1,AC50,[4],62.8 µM (active)
CCCSP(=O)(OCC)SCCC,outcome,[3],inactive
same,outcome,[4],inactive
CN(C)NC(=O)CCC(=O)O,outcome,[3],inactive
same,outcome,[4],inactive
CCC(CC)Nc1c([N+](=O)[O-])cc(C)c(C)c1[N+](=O)[O-],outcome,[4],inactive
COc1cccc(C(=O)NN(C(=O)c2cc(C)cc(C)c2)C(C)(C)C)c1C,outcome,[3],inactive
same,outcome,[4],inactive
COP(=O)(NC(C)=O)SC (configuration not stated),outcome,[3],inactive
same,outcome,[4],inactive
same,outcome,[10],inactive
Nc1nc(N)nc(NC2CC2)n1,outcome,[3],inactive
same,outcome,[4],inactive
CC(Oc1cccc(Cl)c1)C(=O)O (configuration not stated),outcome,[4],inactive
CCCCOC(=O)c1ccccc1C(=O)O,outcome,[3],inactive
same,outcome,[4],inactive
CC(C)=CC1C(C(=O)OCN2C(=O)C3=C(CCCC3)C2=O)C1(C)C (configuration not stated),outcome,[4],inactive
CCCCSP(=O)(SCCCC)SCCCC,outcome,[4],inactive
COP(=O)(OC)SCn1c(=O)oc2cc(Cl)cnc21,outcome,[4],inactive
COc1cc(OC)nc(Sc2cccc(Cl)c2C(=O)O)n1,outcome,[4],inactive
CCOP(=S)(OCC)Oc1ccc([N+](=O)[O-])cc1,outcome,[3],inactive
same,outcome,[4],inactive
CCc1cnc(C2=NC(C)(C(C)C)C(=O)N2)c(C(=O)O)c1 (configuration not stated),outcome,[4],inactive
COP(=O)(OC)C(O)C(Cl)(Cl)Cl (configuration not stated),outcome,[4],inactive
CCOC(=O)CC(SP(=O)(OC)OC)C(=O)OCC (configuration not stated),outcome,[4],inactive
same,outcome,[10],inactive
CCCOc1nn(C(=O)NS(=O)(=O)c2ccccc2C(=O)OC)c(=O)n1C,outcome,[4],inactive
CC(=NC#N)N(C)Cc1ccc(Cl)nc1,outcome,[4],inactive
